Compounds without any hit were thinned out: in the full panel of roughly 83,000, 20% have a hit.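 96-well plates, one dose, 48 hours. Percent growth reported; active if below 10.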 Active and inactive are the calls of the source.

The test system of this assay is OVCAR-4 ovarian. Description: NCI-60 one-dose screen, 48 h (100 = growth as untreated, 0 = no growth, -100 = all killed). The following applies: 10 µM. The procedure: Growth inhibition of the OVCAR-4 human tumor cell line is measured as a screen for anti-cancer activity. Cells are grown in 96 well plates and exposed to the test compound for 48 hours. Compounds are tested at a single concentration, which is 10^-5 M for most compounds. The reported endpoint is percent growth (GI% or GIPRCNT), where numbers from 0 - 100% represent growth inhibition, and numbers from -100% - 0 represent cell death. For example, a value of 40 represents 60% growth inhibition. A value of 0 means no net growth occurred over the course of the experiment. A value of -40 indicates 40% of cells at the beginning of the experiment died by the end of the experiment. A value of -100 means all cells are dead at the end of the experiment.
NCI-60 Human Tumor Cell Lines Screen was performed using the standard one-dose NCI protocol, which is described in more detail at https://dtp.cancer.gov/discovery_development/nci-60/default.htm.
Compounds with GIPRCNT values below 10 were considered active. Activity score was based on GIPRCNT using the following formula: […]
Score is 0 for GIPRCNT values of 100 or above, 50 for GIPRCNT values of 0, and 100 for GIPRCNT values of -100.
With `Clc1cc(Cl)c(Cl)c(-c2nc(-c3cccnc3)cs2)c1`, the growth was 68.7% (inactive). The figure for `O=C(Nc1ccc(Oc2ccc(Nc3nc4ccccc4s3)cc2)cc1)Nc1ccc(Cl)c(Cl)c1` is 24.9% (inactive); for `CCCCOCCOCCOCc1cc2c(cc1Br)OCO2` it is 105% (inactive); for `COc1ccc(C2CC(c3ccc(-c4ccccc4)cc3)=NN2c2ccc(S(N)(=O)=O)cc2)cc1` (stereo not given) it is 70% (inactive). Turning to `Nc1nc(SCC#CCCl)c2[nH]cnc2n1`, the growth is 43.1% (inactive). Next, `COc1ccc(NC(=O)c2sc3nc4c(cc3c2N)C(O)CCC4)cc1` (stereo not given): 95.6% (inactive). On to `C[N+]1=C(/C=C/c2ccc(I)cc2)C(C)(C)c2ccccc21`, for which the growth was 109% (inactive). Next, `Cc1nc2cc(-n3c(-c4ccc(F)cc4)nc4ccccc4c3=O)ccc2n1Cc1ccccc1`: -18.3% (active); `CCCCC(=O)N(c1ccc(Nc2c3ccccc3nc3cc([N+](=O)[O-])ccc23)cc1)S(C)(=O)=O`: 81% (inactive); `O=C(Nc1ccc(OS(=O)(=O)Cc2ccccc2)cc1)C12CC3CC(CC(C3)C1)C2`: 78.7% (inactive). On to `CCCn1c(=O)c2c(nc(-c3cccc(OCCCCl)c3)n2C)n(CCC)c1=O`, for which the growth was 0.205% (active). In the case of `O=C(NC1CCCC1)c1ccc(N2CCC(NCc3cccc(C(F)(F)F)c3)CC2)cc1`, the growth was 89.5% (inactive). Next, `Cc1cc(Cl)ccc1Nc1nc(C(F)(F)F)ccc1C(=O)N/N=C/c1ccccc1Cl`: 29.2% (inactive); `CC(=O)n1nc(C(=O)OC(C)(C)C)c2cc(F)c(F)cc21`: 98.5% (inactive); `O=C(Nc1cccc([N+](=O)[O-])c1)NN1CCCCCC1`: 98.1% (inactive). For the molecule `COc1cc(-c2nc3ccc(C)cc3[nH]2)ccc1OCc1nnc(-c2ccc(CC(C)C)cc2)o1`, the growth is 91.2% (inactive). Next, `CC(=O)CS(C)(=O)=O`: 112% (inactive); `COC(=O)c1cnc2c(c1)Oc1ccc(Cl)cc1-c1cc(C)nn1-2`: -13.1% (active); `O=c1ccc2nc(-c3ccccc3)nn(-c3ccccc3)c-2c1`: -40.7% (active). With `CCc1ccc(-c2nnc(COc3ccc(-c4nc5ccc(C)cc5[nH]4)cc3OC)o2)cc1`, the growth is -59.8% (active). For the molecule `CC(C)C[C@H](NC(=O)Cn1ccc2ccccc2c1=O)B(O)O`, the growth is 93.3% (inactive). The figure for `CCCCC(CC#N)(CCC)CCC` is 93.2% (inactive); for `CC1=CC2OC34COC3CC(OC(=O)C(F)(F)F)C4(C)C2(C)CC1` (stereo not given) it is 103% (inactive).

With `CC(CNC(Cc1ccccc1)c1ccccc1)NC(Cc1ccccc1)c1ccccc1` (stereo not given), the growth is 31.7% (inactive).

`CCCc1c(CC)c(=N)c2ccccc2n1C`: the growth is 79.7% (inactive).

In the case of `Cc1ccc(Cl)cc1Nc1nc(C(F)(F)F)ccc1C(=O)N/N=C/c1c(Cl)cccc1Cl`, the growth is 17.5% (inactive). On to `COc1ccc(CSc2nc3cc(OC)c(OC)cc3c(=O)n2-c2ccc(OC)cc2OC)cc1`, for which the growth is 83.2% (inactive). The figure for `COc1cc(-c2nc3ccccc3[nH]2)ccc1OCC(=O)N=Nc1c(O)[nH]c2ccccc12` is 76.4% (inactive). Next, `Nc1nc2c(ncn2C2OC3COP(=O)(O)OC4C(COP(=O)(O)OC2C3O)OC(n2cnc3c(N)ncnc32)C4O)c(=O)[nH]1` (stereo not given): 105% (inactive); `CC(C)CCN(CCCNc1c2c(nc3cc(Cl)ccc13)CCCC2)CCC(C)C`: 50.8% (inactive); `O=C(Nc1ccc(OCc2nnc(-c3ccccc3)o2)c(F)c1)Nc1ccc(Cl)c(Cl)c1`: 50.6% (inactive). The figure for `CN(C1c2ccccc2Oc2ccccc21)S(=O)(=O)c1cc(Cl)ccc1Cl` is 69.2% (inactive); for `CCOC(=O)Nc1ccc2c(c1)C(=O)N(CC)c1ccccc1O2` it is 43.7% (inactive).

`COc1cc(C)c2sc3ccccc3c(=O)c2c1NCCN(C)C`: the growth is 72.8% (inactive). Next, `Cn1c(N)c(N=Cc2ccccc2)c(=O)n(C)c1=O`: 111% (inactive); `FC(F)(F)c1ccc(-c2cnc(Cl)nc2NCc2cc(C(F)(F)F)cc(C(F)(F)F)c2)cc1`: 19.5% (inactive). Next, `COc1cc(C2C(C#N)=C(c3c[nH]c4ccccc34)Nc3nc(N)[nH]c(=O)c32)cc(OC)c1OC` (stereo not given): 75.2% (inactive); `O=c1[nH]c(=O)n(C2C[C@@H](O)[C@@H](CO)O2)cc1F` (stereo not given in full): 39% (inactive). The figure for `Cc1cc(=O)oc2cc(OCc3cn(CC(O)CO)nn3)ccc12` (stereo not given) is 116% (inactive); for `Cn1c([N+](=O)[O-])cnc1/C=C1\Oc2ccc(Br)cc2C1=O` it is 3.03% (active).

For the origin of these results see PubChem BioAssay (NCI).
